Test results taken from the supplement of paper PMC4022240.
± gives the standard deviation.

How the values were obtained:
Assay in all cases: peptide microarray binding signal (635 nm), min-max normalized on array (fraction of array maximum); higher = stronger binding
Settings in all cases: peptide region: H2B 7-19
[1] = target: T1, HaloTag-ATRX ADD domain (163-292)
T1 chain: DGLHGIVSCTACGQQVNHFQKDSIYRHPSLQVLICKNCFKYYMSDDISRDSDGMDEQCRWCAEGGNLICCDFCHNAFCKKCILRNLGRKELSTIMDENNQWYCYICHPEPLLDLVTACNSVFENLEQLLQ
Experimental: (§1)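 Histone 13-mer peptides were synthesized as cellulose conjugates with a C-terminal 20-atom PEG linker and printed in triplicate on nitrocellulose. The sequence given is the unmodified backbone; PTMs (Kme1/2/3, Kac, Sph/Tph, Rme/Rme2a/Rme2s, Rcit) are listed in the label and the 'peptide modifications' condition. Slides were probed at 4 °C for 1 h with biotin-labelled (HQ)5-HaloTag reader fusions (ATRX-ADD, ING2-PHD) then streptavidin-Alexa647, or with rabbit histone antibodies then anti-rabbit Alexa647. The mean 635 nm signal of the triplicate spots was scaled 0-1 between the lowest and highest values on each array.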

[2] = target: HaloTag-ING2 PHD (mouse Ing2 200-280)
Experimental: as §1

[3] = target: anti-H3K4me3 antibody ab8580
Experimental: as §1

[4] = target: anti-H3K9me3 antibody ab8898
Experimental: as §1

[5] = peptide modifications: H2BK12ac H2BS14ph H2BK15ac, binder concentration: 1:2,000 dilution
[6] = peptide modifications: H2BK12ac H2BS14ph H2BK15ac, binder concentration: 1:10,000 dilution
[7] = peptide modifications: H2BK11ac H2BS14ph H2BK15ac H2BK16ac, binder concentration: 1:2,000 dilution
[8] = peptide modifications: H2BK11ac H2BS14ph H2BK15ac H2BK16ac, binder concentration: 1:10,000 dilution
[9] = peptide modifications: H2BK11ac H2BS14ph H2BK16ac, binder concentration: 1:2,000 dilution
[10] = peptide modifications: H2BK11ac H2BS14ph H2BK16ac, binder concentration: 1:10,000 dilution
[11] = peptide modifications: H2BK12ac, binder concentration: 1:2,000 dilution
[12] = peptide modifications: H2BK12ac, binder concentration: 1:10,000 dilution
[13] = peptide modifications: H2BK11ac H2BK15ac H2BK16ac, binder concentration: 1:2,000 dilution
[14] = peptide modifications: H2BK11ac H2BK15ac H2BK16ac, binder concentration: 1:10,000 dilution
[15] = peptide modifications: H2BK15ac, binder concentration: 1:2,000 dilution
[16] = peptide modifications: H2BK15ac, binder concentration: 1:10,000 dilution
[17] = peptide modifications: H2BK12ac H2BS14ph H2BK16ac, binder concentration: 1:2,000 dilution
[18] = peptide modifications: H2BK12ac H2BS14ph H2BK16ac, binder concentration: 1:10,000 dilution
[19] = peptide modifications: H2BK11ac H2BK12ac, binder concentration: 1:2,000 dilution
[20] = peptide modifications: H2BK11ac H2BK12ac, binder concentration: 1:10,000 dilution
[21] = peptide modifications: H2BK16ac, binder concentration: 1:2,000 dilution
[22] = peptide modifications: H2BK16ac, binder concentration: 1:10,000 dilution
[23] = peptide modifications: H2BK11ac H2BK16ac, binder concentration: 1:2,000 dilution
[24] = peptide modifications: H2BK11ac H2BK16ac, binder concentration: 1:10,000 dilution

APAPKKGSKKAVT [H2B 7-19 A P A P K Kac G Sph Kac K A V T]
peptide microarray binding signal ([1]; peptide modifications: H2BK12ac H2BS14ph H2BK15ac, binder concentration: 50 nM): 0.00266 ± 0.00014
peptide microarray binding signal ([1]; peptide modifications: H2BK12ac H2BS14ph H2BK15ac, binder concentration: 500 nM): 0.00105 ± 0.00012
peptide microarray binding signal ([2]; peptide modifications: H2BK12ac H2BS14ph H2BK15ac, binder concentration: 10 nM): 0.00221 ± 5.8e-05
peptide microarray binding signal ([2]; peptide modifications: H2BK12ac H2BS14ph H2BK15ac, binder concentration: 100 nM): 0.00241 ± 8e-05
peptide microarray binding signal [3, 5]: 7.55e-05 ± 1.7e-06
peptide microarray binding signal [3, 6]: 0.000571 ± 1.1e-05
peptide microarray binding signal [4, 5]: 0.000362 ± 1.3e-05
peptide microarray binding signal [4, 6]: 0.00075 ± 2.1e-05

APAPKKGSKKAVT [H2B 7-19 A P A P Kac K G Sph Kac Kac A V T]
peptide microarray binding signal ([1]; peptide modifications: H2BK11ac H2BS14ph H2BK15ac H2BK16ac, binder concentration: 50 nM): 0.00323 ± 0.00013
peptide microarray binding signal ([1]; peptide modifications: H2BK11ac H2BS14ph H2BK15ac H2BK16ac, binder concentration: 500 nM): 0.00167 ± 0.00033
peptide microarray binding signal ([2]; peptide modifications: H2BK11ac H2BS14ph H2BK15ac H2BK16ac, binder concentration: 10 nM): 0.00388 ± 8.9e-05
peptide microarray binding signal ([2]; peptide modifications: H2BK11ac H2BS14ph H2BK15ac H2BK16ac, binder concentration: 100 nM): 0.00269 ± 0.00017
peptide microarray binding signal [3, 7]: 0.000245 ± 1e-05
peptide microarray binding signal [3, 8]: 0.0012 ± 4.3e-05
peptide microarray binding signal [4, 7]: 0.000529 ± 1.3e-05
peptide microarray binding signal [4, 8]: 0.000865 ± 1.8e-05

APAPKKGSKKAVT [H2B 7-19 A P A P Kac K G Sph K Kac A V T]
peptide microarray binding signal ([1]; peptide modifications: H2BK11ac H2BS14ph H2BK16ac, binder concentration: 50 nM): 0.00207 ± 8.4e-05
peptide microarray binding signal ([1]; peptide modifications: H2BK11ac H2BS14ph H2BK16ac, binder concentration: 500 nM): 0.00281 ± 2.2e-05
peptide microarray binding signal ([2]; peptide modifications: H2BK11ac H2BS14ph H2BK16ac, binder concentration: 10 nM): 0.00227 ± 3.4e-05
peptide microarray binding signal ([2]; peptide modifications: H2BK11ac H2BS14ph H2BK16ac, binder concentration: 100 nM): 0.00128 ± 1.3e-05
peptide microarray binding signal [3, 9]: 0.000396 ± 1.2e-05
peptide microarray binding signal [3, 10]: 0.000514 ± 5.5e-06
peptide microarray binding signal [4, 9]: 0.000242 ± 6.7e-06
peptide microarray binding signal [4, 10]: 0.000461 ± 8.7e-06

APAPKKGSKKAVT [H2B 7-19 A P A P K Kac G S K K A V T]
peptide microarray binding signal ([1]; peptide modifications: H2BK12ac, binder concentration: 50 nM): 0.00335 ± 0.0001
peptide microarray binding signal ([1]; peptide modifications: H2BK12ac, binder concentration: 500 nM): 0.0041 ± 0.00068
peptide microarray binding signal ([2]; peptide modifications: H2BK12ac, binder concentration: 10 nM): 0.00471 ± 0.00015
peptide microarray binding signal ([2]; peptide modifications: H2BK12ac, binder concentration: 100 nM): 0.00737 ± 0.00077
peptide microarray binding signal [3, 11]: 0.000208 ± 4.5e-06
peptide microarray binding signal [3, 12]: 0.000799 ± 1.7e-05
peptide microarray binding signal [4, 11]: 0.00116 ± 0.00021
peptide microarray binding signal [4, 12]: 0.00213 ± 0.00019

APAPKKGSKKAVT [H2B 7-19 A P A P Kac K G S Kac Kac A V T]
peptide microarray binding signal ([1]; peptide modifications: H2BK11ac H2BK15ac H2BK16ac, binder concentration: 50 nM): 0.005642 ± 4e-05
peptide microarray binding signal ([1]; peptide modifications: H2BK11ac H2BK15ac H2BK16ac, binder concentration: 500 nM): 0.0203 ± 0.002
peptide microarray binding signal ([2]; peptide modifications: H2BK11ac H2BK15ac H2BK16ac, binder concentration: 10 nM): 0.00776 ± 0.00056
peptide microarray binding signal ([2]; peptide modifications: H2BK11ac H2BK15ac H2BK16ac, binder concentration: 100 nM): 0.0162 ± 0.0017
peptide microarray binding signal [3, 13]: 0.0139 ± 0.0047
peptide microarray binding signal [3, 14]: 0.00245 ± 0.0001
peptide microarray binding signal [4, 13]: 0.00378 ± 0.00028
peptide microarray binding signal [4, 14]: 0.00254 ± 0.0001

APAPKKGSKKAVT [H2B 7-19 A P A P K K G S Kac K A V T]
peptide microarray binding signal ([1]; peptide modifications: H2BK15ac, binder concentration: 50 nM): 0.00238 ± 6.4e-05
peptide microarray binding signal ([1]; peptide modifications: H2BK15ac, binder concentration: 500 nM): 0.00448 ± 0.00011
peptide microarray binding signal ([2]; peptide modifications: H2BK15ac, binder concentration: 10 nM): 0.00561 ± 0.00014
peptide microarray binding signal ([2]; peptide modifications: H2BK15ac, binder concentration: 100 nM): 0.0039 ± 0.00027
peptide microarray binding signal [3, 15]: 0.00308 ± 0.00021
peptide microarray binding signal [3, 16]: 0.000742
peptide microarray binding signal [4, 15]: 0.0006645 ± 5.9e-06
peptide microarray binding signal [4, 16]: 0.000807

APAPKKGSKKAVT [H2B 7-19 A P A P K Kac G Sph K Kac A V T]
peptide microarray binding signal ([1]; peptide modifications: H2BK12ac H2BS14ph H2BK16ac, binder concentration: 50 nM): 0.00194 ± 3.1e-05
peptide microarray binding signal ([1]; peptide modifications: H2BK12ac H2BS14ph H2BK16ac, binder concentration: 500 nM): 0.00229 ± 3.3e-05
peptide microarray binding signal ([2]; peptide modifications: H2BK12ac H2BS14ph H2BK16ac, binder concentration: 10 nM): 0.00358 ± 0.00017
peptide microarray binding signal ([2]; peptide modifications: H2BK12ac H2BS14ph H2BK16ac, binder concentration: 100 nM): 0.00198 ± 0.00015
peptide microarray binding signal [3, 17]: 0.000831 ± 0.00011
peptide microarray binding signal [3, 18]: 0.000628 ± 6.7e-06
peptide microarray binding signal [4, 17]: 0.000362 ± 6.3e-06
peptide microarray binding signal [4, 18]: 0.00075 ± 1.6e-05

APAPKKGSKKAVT [H2B 7-19 A P A P Kac Kac G S K K A V T]
peptide microarray binding signal ([1]; peptide modifications: H2BK11ac H2BK12ac, binder concentration: 50 nM): 0.00411 ± 0.00015
peptide microarray binding signal ([1]; peptide modifications: H2BK11ac H2BK12ac, binder concentration: 500 nM): 0.0031 ± 0.001
peptide microarray binding signal ([2]; peptide modifications: H2BK11ac H2BK12ac, binder concentration: 10 nM): 0.00603 ± 0.00082
peptide microarray binding signal ([2]; peptide modifications: H2BK11ac H2BK12ac, binder concentration: 100 nM): 0.00822 ± 0.001
peptide microarray binding signal [3, 19]: 0.000245 ± 2.6e-06
peptide microarray binding signal [3, 20]: 0.000913 ± 1.6e-05
peptide microarray binding signal [4, 19]: 0.000906 ± 4.5e-05
peptide microarray binding signal [4, 20]: 0.00127 ± 1.3e-05

APAPKKGSKKAVT [H2B 7-19 A P A P K K G S K Kac A V T]
peptide microarray binding signal ([1]; peptide modifications: H2BK16ac, binder concentration: 50 nM): 0.00392 ± 4.6e-05
peptide microarray binding signal ([1]; peptide modifications: H2BK16ac, binder concentration: 500 nM): 0.0109 ± 0.00096
peptide microarray binding signal ([2]; peptide modifications: H2BK16ac, binder concentration: 10 nM): 0.0037 ± 0.00013
peptide microarray binding signal ([2]; peptide modifications: H2BK16ac, binder concentration: 100 nM): 0.00617 ± 0.00026
peptide microarray binding signal [3, 21]: 0.00417 ± 0.00052
peptide microarray binding signal [3, 22]: 0.00097 ± 9.9e-06
peptide microarray binding signal [4, 21]: 0.000966 ± 4.4e-05
peptide microarray binding signal [4, 22]: 0.00144 ± 7.5e-05

APAPKKGSKKAVT [H2B 7-19 A P A P Kac K G S K Kac A V T]
peptide microarray binding signal ([1]; peptide modifications: H2BK11ac H2BK16ac, binder concentration: 50 nM): 0.00401 ± 5.5e-05
peptide microarray binding signal ([1]; peptide modifications: H2BK11ac H2BK16ac, binder concentration: 500 nM): 0.0108 ± 0.00051
peptide microarray binding signal ([2]; peptide modifications: H2BK11ac H2BK16ac, binder concentration: 10 nM): 0.00788 ± 0.0021
peptide microarray binding signal ([2]; peptide modifications: H2BK11ac H2BK16ac, binder concentration: 100 nM): 0.00751 ± 0.00032
peptide microarray binding signal [3, 23]: 0.00815 ± 0.00023
peptide microarray binding signal [3, 24]: 0.00108 ± 1.9e-05
peptide microarray binding signal [4, 23]: 0.00178 ± 9e-05
peptide microarray binding signal [4, 24]: 0.00133 ± 4.6e-05
